Compounds with a hit are over-represented: about 1.5% of the library has one in this group of screens.
TLR4-MyD88 BLA: inhibitors of TLR4-MyD88 association in cells, primary screen, cell-based, HeLa CL3-4, BLA complementation, FRET ratio; hit rate 0.18% among 200,000; inhibition, % at 8.4 µM; Toll-like receptor 4 (Homo sapiens) + Myeloid differentiation primary response protein …; HeLa CL3-4 TLR4/MyD88 BLA complementation; in the data active means inhibition above about 25%
Myeloid diff MLP: induction of myeloid progenitor differentiation, primary screen, cell-based, flow cytometry, MLPCN library; hit rate 1% among 360,000; calls only at 10 µM; ER-HoxA9 myeloid progenitors, lysozyme-GFP differentiation;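 active means normalized GFP-positive differentiation at or above the plate's own cutoff, the solvent-only control mean plus 3 SD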;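 further: cells exposed to compound for four days before flow analysis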
TLR9-MyD88 block: inhibitors of TLR9-MyD88 association in cells, primary screen, cell-based, CHO, BLA complementation, fluorescence. Toll-like receptor 9 (Homo sapiens) + Myeloid differentiation primary response protein …. hit rate 0.21% among 340,000. AID 504734, 2011. CCF4 FRET ratio. inhibition, % at 4.98 µM;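 active means inhibition above the mean over all tested compounds plus 3 SD, cut at about 21% in these data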
NOD2-RIPK2 inh: NOD2-RIPK2 binding disruptors in cells, primary screen, fluorescence, CHO cells, BLA complementation | CCF4 ratio | inhibition, % at 4.98 µM | hit rate 0.38% among 360,000 | AID 624267, 2012; in the data active means inhibition above about 21%
Myeloid diff CP1: inducers of myeloid progenitor differentiation, confirmation, cell-based, GFP/Mac1 flow cytometry, cherry pick 01; AID 651706, 2012; hit rate 2% among 2,300; shares compounds with Myeloid diff MLP; ER-HoxA9 myeloid progenitors, GFP/Mac1 double-positive flow; calls only;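 active means share of green or green-and-red cells above 9 and 9% in run 1 or 4 and 3% in run 2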
GFP autofluor: flagged as fluorescent in myeloid differentiation counter-screen. ER-HoxA9 myeloid progenitors, no estrogen, GFP autofluorescence flow cytometry; vehicle wells 0%, positive control 100%. fluorescence response, % (concentration not given with the values). hit rate 7.4% among 2,300. shares compounds with Myeloid diff MLP;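 active means over 5% cells positive for green fluorescent reporter, or over 2% positive for both it and APC stain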
Of the large screens only hits and unclear results are named; the others gave an inactive call (follow-up assays come after a bar, where shown); ! = a repeat was not active.

Cc1ccc(C(=O)CCC(=O)OCC(=O)Nc2ccccc2SCC#N)cc1	Myeloid diff MLP active (no result: TLR4-MyD88 BLA) | Myeloid diff CP1 inactive | GFP autofluor 89
O=C(NCc1cccnc1)C1Cc2c(-c3ccc(Cl)cc3)ccnc2O1 (stereo not given)	Myeloid diff MLP active (no result: TLR4-MyD88 BLA, TLR9-MyD88 block) | Myeloid diff CP1 inactive | GFP autofluor inactive
COc1ccc(-c2sc3ccccc3c2-c2ccc(O)cc2)cc1	none (no result: TLR4-MyD88 BLA)
Cc1cc(Cl)cc(Br)c1OCCCCn1cncn1	Myeloid diff MLP active | Myeloid diff CP1 inactive | GFP autofluor inactive
N#CCCSCc1ccc(C(=O)O)o1	none
Cc1cccc(N=CC=C2OC(C)(C)C(C)(C)O2)c1	Myeloid diff MLP active | Myeloid diff CP1 inactive | GFP autofluor inactive
CCc1c(-c2ccccc2)ncn1Cc1cccc(-c2ccccc2)c1	none (no result: TLR4-MyD88 BLA, TLR9-MyD88 block)
COc1ccc(OC)c(CN2C(=O)CSCC2(C)C(=O)Nc2c(C)cccc2C)c1 (stereo not given)	none (no result: TLR4-MyD88 BLA, TLR9-MyD88 block)
COc1cc(Cl)c(S(=O)(=O)N2CCCC2)cc1Cl	none
Cc1ccc(C)c(S(=O)(=O)N2CCN(C(=O)CCC(=O)c3cc(C)sc3C)CC2)c1	Myeloid diff MLP active (no result: TLR4-MyD88 BLA) | Myeloid diff CP1 inactive | GFP autofluor inactive
CCCCc1c(-c2cccc(OC)c2)ncn1CCc1ccccc1OC	Myeloid diff MLP active (no result: TLR4-MyD88 BLA, TLR9-MyD88 block) | Myeloid diff CP1 inactive | GFP autofluor inactive
CCc1ccc(/C=C/c2c[nH]c3ccccc23)[n+](CC)c1	Myeloid diff MLP active | Myeloid diff CP1 inactive | GFP autofluor 7.0
CCN1/C(=C/C=C/C=C/C=C/c2sc3ccccc3[n+]2CC)Sc2ccccc21	none (no result: TLR4-MyD88 BLA) | Myeloid diff CP1 inactive | GFP autofluor 43
COc1ccc(C2=Nc3ccccc3NC(=O)C2N(CCc2ccccc2)C(=O)c2cccs2)cc1 (stereo not given)	none (no result: TLR4-MyD88 BLA, TLR9-MyD88 block)
CCOc1ccc(NS(=O)(=O)c2ccc(NS(=O)(=O)c3ccccc3)cc2)cc1	none | Myeloid diff CP1 inactive | GFP autofluor inactive
COc1ccc(C2C(C(C)=O)=C(C)N=c3s/c(=C\c4ccco4)c(=O)n32)c(OC)c1 (stereo not given)	none
CCOC(=O)/C(=C/C=C1\Sc2ccccc2N1CC)C(C)=O	none | Myeloid diff CP1 inactive | GFP autofluor inactive
COc1ccccc1NC(=O)CSc1nnc(-c2ccccn2)n1Cc1ccco1	none
CCN(C(=O)CN1CCCc2cc(C)ccc21)c1c(N)n(Cc2ccccc2)c(=O)[nH]c1=O	none (no result: TLR4-MyD88 BLA) | Myeloid diff CP1 inactive | GFP autofluor inactive
COC1=CC(C)C2CC3OC(=O)CC4C(C)=C(OC)C(=O)C(C2(C)C1=O)C34C (stereo not given)	none (no result: TLR4-MyD88 BLA, TLR9-MyD88 block)
CCCCCC(=O)N1C[C@H](O)[C@@H](n2cc(C3CC3)nn2)C[C@@H]1c1ccc(C)cc1	none (no result: TLR4-MyD88 BLA)
COc1ccc(OC)c2c1C(=O)c1ccccc1C2=O	none (no result: Myeloid diff MLP, TLR9-MyD88 block, NOD2-RIPK2 inh)
Cc1ccc(S(=O)(=O)N2CC3C(=O)C[C@@H](c4ccccc4)N(S(=O)(=O)c4cccc(Cl)c4)C3CC2c2ccccc2)cc1 (stereo not given in full)	none (no result: TLR4-MyD88 BLA, TLR9-MyD88 block)
COc1cccc(NC(=S)N2CCN(C(c3ccccc3)c3ccccc3)CC2)c1	none | Myeloid diff CP1 inactive | GFP autofluor inactive
Cc1cc(C)n(-c2ccc(C(=O)N3CCN(S(=O)(=O)c4ccc(Br)cc4Cl)CC3)cc2)n1	none (no result: TLR4-MyD88 BLA)
COc1ccc([C@H]2CC(=O)C[C@@H](CCn3cc(CCc4ccccc4)nn3)O2)cc1	none (no result: TLR4-MyD88 BLA, TLR9-MyD88 block)
CCOC(=O)CC1C(=O)NCCN1S(=O)(=O)c1ccc(Cl)cc1 (stereo not given)	Myeloid diff MLP active | Myeloid diff CP1 inactive | GFP autofluor inactive
CC1Nc2ncnc(N3CCc4ccccc4C3)c2N(Cc2ccc(Br)cc2)C1=O (stereo not given)	Myeloid diff MLP active! (no result: TLR4-MyD88 BLA) | Myeloid diff CP1 inactive | GFP autofluor inactive
COc1ccc(N2CCN(C(=O)C(=O)c3cn(CC(=O)N4CCCC4)c4ccccc34)CC2)cc1	none (no result: TLR4-MyD88 BLA)
O=C(OCc1ccc(F)cc1)c1ccc2c(c1)-c1ccccc1C2=O	none
CN1c2ccccc2C(C)(C)C12C=Cc1cc(O)ccc1O2 (stereo not given)	Myeloid diff MLP active | Myeloid diff CP1 inactive | GFP autofluor 53
COc1cc(C#Cc2c(-c3cncn3C)n(C)c3ccc(-c4ccc5[nH]ccc5c4)cc23)cc(OC)c1	none (no result: TLR4-MyD88 BLA) | Myeloid diff CP1 inactive | GFP autofluor 98
CC1(C)CC(=O)C=C(c2ccc(-c3ccc(OC(F)(F)F)cc3)cc2)C1=O	none (no result: TLR4-MyD88 BLA)
COc1ccc(C(=O)NCCCc2nc3ccccc3n2Cc2ccccc2C)cc1OC	Myeloid diff MLP active | Myeloid diff CP1 inactive | GFP autofluor inactive
O=c1cc(-c2cccs2)oc2ccc(Cl)cc12	none
CCN(C[C@H]1N[C@@](Cc2ccccc2)(C(=O)OC)[C@H]2C(=O)N(Cc3ccccc3)C(=O)[C@@H]12)C(=O)Nc1ccc(C)cc1	none (no result: TLR4-MyD88 BLA)
Cc1cc(C)cc(OCC(=O)NNC(=O)CC(C)c2ccccc2)c1 (stereo not given)	none (no result: TLR4-MyD88 BLA)
CCSc1ccc(-c2cc(NC=O)c3ncc(-c4cccc(C(=O)N(C)C)c4)n3c2)cc1	none (no result: TLR4-MyD88 BLA, TLR9-MyD88 block)
Cc1cccc(-n2c(CNC(=O)COc3ccccc3)nnc2SCC(=O)Nc2nccs2)c1	none | Myeloid diff CP1 inactive | GFP autofluor 5.4
COc1ccc(-c2sc3cc(OC)c(OC)cc3c2-c2ccc(O)cc2)cc1	none (no result: TLR4-MyD88 BLA) | Myeloid diff CP1 inactive | GFP autofluor inactive
CC1CCCCC1=NNC(=O)c1ccccc1 (stereo not given)	none (no result: TLR4-MyD88 BLA)
CCOc1ccc(N=c2scc(-c3ccc(OC)cc3)n2CCO)cc1	none | Myeloid diff CP1 inactive | GFP autofluor inactive
CSc1ccc(-c2ccc3c(c2)c(Sc2ccccc2)c(-c2ccccc2)n3C)cc1	none (no result: TLR4-MyD88 BLA, TLR9-MyD88 block)
COc1ccc(CN2C(=O)CN(S(C)(=O)=O)CC2(C)C(=O)NCc2ccccc2)cc1OC (stereo not given)	none (no result: TLR4-MyD88 BLA, TLR9-MyD88 block)
OCC1CSC(=S)N1Cc1ccccc1 (stereo not given)	none (no result: TLR4-MyD88 BLA, TLR9-MyD88 block)
COc1ccccc1CN1CC(C(=O)NCCCCc2ccccn2)CCC1=O (stereo not given)	none (no result: TLR4-MyD88 BLA)
Cc1ccccc1NC(=O)c1sc2nc[nH]c(=O)c2c1C	none | Myeloid diff CP1 inactive | GFP autofluor inactive
CCOC(=O)/C=C1\SCC(=O)N1CC(=O)NC(C)C	none
Cc1ccc(CN2CCC(C)(Oc3cccc(Cl)c3)C2)cc1 (stereo not given)	none (no result: TLR4-MyD88 BLA, TLR9-MyD88 block)
COc1cccc(-c2cccc(-c3nc(C(=O)NCCCN4CCOCC4)cc4c3[C@H](CCO)N(S(=O)C(C)(C)C)C4)c2)c1 (stereo not given in full)	none (no result: TLR4-MyD88 BLA, TLR9-MyD88 block)
COc1cc(/C=N\Nc2ccc([N+](=O)[O-])cc2)ccc1OCC(=O)Nc1ccc(C)c(C)c1	none | Myeloid diff CP1 inactive | GFP autofluor inactive

Assay outcomes deposited in PubChem by several laboratories.
